The campaign covered roughly 16,000 compounds. About 5,700 (36%) were called active. Inconclusive results (about 24%) are left out. Some of the results follow. A number with no mark means an inactive call. Calls come from the whole dose curve; as a rule, active = well fitted curve in the direction sought with a large enough effect; inconclusive = small, poorly fitted or top-dose-only effect, or effect the other way; inactive = no such curve, though single readings can be large or run the other way.
These compounds were tested against Cytochrome P450 1A2 (Homo sapiens) (UniProt P05177) (assay: Cytochrome panel assay with activity outcomes). Settings: recombinant CYP, pro-luciferin dealkylation, luminescence, p450-cyp1a2; series mostly up to 57.1 µM.
% is set by controls: 0 for no effect and ±100 for the full control effect.

Sequence of Cytochrome P450 1A2 (Homo sapiens) (P05177 whole entry, looked up): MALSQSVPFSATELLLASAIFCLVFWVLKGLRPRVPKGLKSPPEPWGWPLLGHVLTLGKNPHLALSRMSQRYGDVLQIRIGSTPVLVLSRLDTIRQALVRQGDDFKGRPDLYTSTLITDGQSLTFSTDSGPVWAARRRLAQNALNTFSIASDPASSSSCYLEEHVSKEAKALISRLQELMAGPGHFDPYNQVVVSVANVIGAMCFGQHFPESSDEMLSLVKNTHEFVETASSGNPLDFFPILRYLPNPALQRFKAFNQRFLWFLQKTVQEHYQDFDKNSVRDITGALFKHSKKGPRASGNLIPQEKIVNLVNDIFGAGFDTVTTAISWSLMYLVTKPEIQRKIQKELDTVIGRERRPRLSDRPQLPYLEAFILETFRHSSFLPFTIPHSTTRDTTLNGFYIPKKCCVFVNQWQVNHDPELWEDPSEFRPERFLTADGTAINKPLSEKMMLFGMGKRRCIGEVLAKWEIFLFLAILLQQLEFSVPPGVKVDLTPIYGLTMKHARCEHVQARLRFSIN

Compound	AC50	activity, negative = inhibition
O=c1c(CCc2ccccc2)nc2cnc(Oc3ccccc3)nc2n1C1CC1	7940 nM (active)	
Clc1ccccc1-c1nc(-c2ccncc2)no1	79.4 nM (active)	
Cn1cccc1C(=O)N1CCC2(CCN(Cc3nccs3)CC2)CC1	inactive	
O=[N+]([O-])c1cccc2c[nH]nc12	2510 nM (active)	
N#Cc1c[nH]n2c(=O)c3c(nc12)CCCC3	inactive	
CC(=O)C1=NOC(CNC(=O)c2c(-c3ccccc3Cl)noc2C)C1 (stereo not given)	inactive	
CC1=NN(c2ccccc2)C(=O)C1	12600 nM (active)	
Cc1ccc(S(=O)(=O)CC#CCOC(=O)c2ccc([N+](=O)[O-])cc2)cc1	6310 nM (active)	
COC(=O)Nc1ccc2[nH]cc(CCNC(C)=O)c2c1	316 nM (active)	
CCC1OC23CCCCC2C(C#N)(C(=N)O3)C1(C#N)C#N (stereo not given)	inactive	
COc1ccccc1-c1cc(Nc2ccc(F)cc2)ncn1	2000 nM (active)	
CCN(CC)C(=O)C1CCN(S(=O)(=O)c2ccc3oc4ccccc4c3c2)CC1	inactive	
c1ccc(-c2nc(-c3cccs3)[nH]c2-c2ccccc2)cc1	1000 nM (active)	
C[C@@H](C(=O)O)c1ccc(C[C@@H]2CCCC2=O)cc1	inactive	
O=C(NCCC[N+]1=CC=N[C@H]1c1ccccc1)N1CCCc2nc(-c3ccc(Br)cc3)ccc21		7.37% [at 11.4 µM]
COc1cc(CNn2nnnc2N)ccc1OCc1c(Cl)cccc1Cl	7080 nM (active)	
Cn1c(CNS(=O)(=O)c2ccc(Cl)cc2)n[nH]c1=S	inactive	
O=C(O)c1ccccc1Nc1cccc(OCc2ccc3ccccc3n2)c1	1000 nM (active)	
O=C(c1csnn1)N1CCC2(CC1)CN(C(c1ccccc1)c1ccccc1)C2	inactive	
CCOC(=O)CCCNC(=O)c1cncc(Br)c1	12600 nM (active)	
CC(C)N(Cc1ccccc1)S(=O)(=O)c1n[nH]c(C(C)(C)C)n1		2.16% [at 11.4 µM]
Cc1ccc(C(=O)N/C(=C/C=C/c2ccccc2)C(=O)NCc2ccco2)cc1	inactive	

Compound	AC50	activity, negative = inhibition
COCCCn1nnnc1SCC(=O)N1CCCC1	inactive	
CC(C)Oc1ccc(N2CC(C(=O)OCC(=O)NCc3ccccc3)CC2=O)cc1 (stereo not given)	inactive	
O=C(O)CONC(=O)c1cc(OCC(F)(F)F)ccc1OCC(F)(F)F	inactive	
O=C(c1cccc(F)c1)N1CCC2(CCCN(Cc3cc(C(F)(F)F)cc(C(F)(F)F)c3)C2)CC1	inactive	
O=P(O)(CCP(=O)(O)c1ccccc1)c1ccccc1		-14.2% [at 11.4 µM]
Cc1nc2c(n1C1CCCCC1)C(=O)c1ccccc1C2=O	6310 nM (active)	
Cc1c(C(=O)N/N=C/c2ccccc2)sc(=S)n1C	891 nM (active)	
CC(=O)c1cccc(NC(=O)CSCc2ccccc2)c1	2000 nM (active)	
CSC(N)=NCCC[C@@H](N)C(=O)O	inactive	
COc1ccccc1-c1cc(NCc2cccnc2)ncn1	316 nM (active)	
CC[N+](CC)(CC(=O)Nc1c(C)cccc1C)Cc1ccccc1	inactive	
O=[N+]([O-])c1ccc(CSc2ncnc3c2ncn3[C@@H]2O[C@@H](CO)[C@@H](O)[C@H]2O)cc1	inactive	
O=C(NCC(c1cccs1)N1CCOCC1)c1ccco1 (stereo not given)	inactive	
O=[N+]([O-])c1ccc(N2CCOCC2)nc1	11200 nM (active)	
NCCCCN	inactive	
O=C(c1csnn1)N1CCC2(CCCN(Cc3ccccc3)C2)CC1	inactive	
COc1ccc(CO/N=C/c2c(C)[nH]c(=O)[nH]c2=O)cc1	22400 nM (active)	
CCC/C=C(\CCC)C(NC(=O)c1ccc(C(=O)OC)cc1)c1ccc(C(=O)OC)cc1 (stereo not given)	inactive	
CSc1nc(Oc2ccc(F)cc2)c2ccccc2n1	794 nM (active)	
CC(N)=O	inactive	
COc1cccc(Nc2ncc3nc(C)c(=O)n(CCc4ccccc4)c3n2)c1	5010 nM (active)	
Cc1cnc(CNc2nc(-c3ccccc3Cl)nc3ccccc23)cn1	6310 nM (active)	

Compound	AC50	activity, negative = inhibition
Cc1ccc(/C=N/NC(=O)CSc2nc3ccccc3n2C)s1	2510 nM (active)	
Cc1ccccc1CS(=O)(=O)Cc1ccc(C(=O)NCc2cccnc2)o1	10000 nM (active)	
CC(C)(C)C(=O)NC(Nc1cccc2cccnc12)C(Cl)(Cl)Cl (stereo not given)	20000 nM (active)	
CC(=O)OC[C@@H]1O[C@@H](O/N=C2/C[C@@H](O)[C@@H](O)[C@@H]3[C@H]4C(=O)N(c5ccc(F)cc5F)C(=O)[C@@H]4CC[C@H]23)[C@H](OC(C)=O)[C@H](OC(C)=O)[C@@H]1OC(C)=O		-3.19% [at 11.4 µM]
CCCC(=O)N1CCN(c2ccc(NC(=O)c3ccc(OCC)c([N+](=O)[O-])c3)cc2)CC1	inactive	
COc1ccc2[nH]cc(CCNc3cc(-c4ccoc4)ncn3)c2c1	631 nM (active)	
CCN(CC(=O)O)CC(=O)O		-5.21% [at 11.4 µM]
CN1[C@@H]2CC[C@H]1CC(OC(=O)c1c[nH]c3ccccc13)C2 (stereo not given in full)	inactive	
O=C(c1csnn1)N1CCC2(CCCN(c3ccccc3)C2)CC1	inactive	
C[C@@H]1c2cccc(O)c2C(O)=C2C(=O)[C@@]3(O)C(O)=C(C(N)=O)C(=O)[C@@H](N(C)C)[C@@H]3[C@@H](O)[C@@H]21	inactive	
CCc1c(C(C)O)oc2ccc3c(C)cc(=O)oc3c12 (stereo not given)	282 nM (active)	
Cc1noc(C)c1C(=O)N1CCC2(CCCN(C(c3ccccc3)c3ccccc3)C2)CC1	inactive	
COCCNC(=O)c1onc(CSc2ccc(Cl)cc2)c1C(=O)O	inactive	
CN(N=O)c1ccc(/C=C\c2ccnc3ccccc23)cc1	158 nM (active)	
COc1ccccc1CNc1nc(-c2ccc3c(c2)OCO3)nc2ccccc12	631 nM (active)	
CCNC(=S)NNC(=O)c1cc(CC(C)C)nc2ccccc12	inactive	
COc1ccc2oc(=O)c(NC(=O)C3CCCCC3)cc2c1	2510 nM (active)	
Clc1ccc(CN2CCCN(Cc3ccc(Cl)cc3)C2c2cc3ccccc3c3ccccc23)cc1	794 nM (active)	
Nc1ccc(C(=O)C[C@H](N)C(=O)O)cc1O		-4.16% [at 11.4 µM]
CN(Cc1ccco1)c1ncncc1-c1ccoc1	15800 nM (active)	
Cc1cc(C)c(C#N)c(Oc2ccc(F)cc2)n1	2510 nM (active)	

— PubChem BioAssay AID1851 (National Center for Advancing Translational Sciences (NCATS), 2009)
